# According to paper PMC5540273 (PLoS ONE, 2017):
# “And” between values parts separate entries of the source, which are not always exact repeats. Equal values may be shown once. Read-outs that look alike come from different tables or passages of the source.
# Experiments:
# PIKFYVE = conditions: concentration: 1 μM, replicates: in singlicate, n = 1
# PIM1 = conditions: concentration: 1 μM, replicates: in singlicate; n = 1
# PIM2 = conditions: concentration: 1 μM, replicates: in singlicate; n = 1
# PIM3 = conditions: concentration: 1 μM, replicates: in singlicate; n = 1
# PIP5K1A = conditions: concentration: 1 μM, replicates: in singlicate, n = 1
# PIP5K1C = conditions: concentration: 1 μM, replicates: in singlicate, n = 1
# PIP5K2B = conditions: concentration: 1 μM, replicates: in singlicate, n = 1
# PIP5K2C = test system: T1, PIP5K2C; conditions: concentration: 1 μM, replicates: in singlicate, n = 1
# T1 construct: gene PIP4K2C
# PKAC-alpha = test system: T2, PKAC-alpha; conditions: concentration: 1 μM, replicates: in singlicate, n = 1
# T2 construct: gene PRKACA
# PKAC-beta = test system: T3, PKAC-beta; conditions: concentration: 1 μM, replicates: in singlicate, n = 1
# T3 construct: gene PRKACB
# PKMYT1 = conditions: concentration: 1 μM, replicates: in singlicate, n = 1
# PKN1 = conditions: concentration: 1 μM, replicates: in singlicate, n = 1
# PKN2 = conditions: concentration: 1 μM, replicates: in singlicate, n = 1
# PLK1 = conditions: concentration: 1 μM, replicates: in singlicate, n = 1
# PLK2 = conditions: concentration: 1 μM, replicates: in singlicate, n = 1
# PLK3 = conditions: concentration: 1 μM, replicates: in singlicate; n = 1
# PLK4 = conditions: concentration: 1 μM, replicates: in singlicate, n = 1
# PRKCD = conditions: concentration: 1 μM, replicates: in singlicate, n = 1
# PRKCE = conditions: concentration: 1 μM, replicates: in singlicate, n = 1
# PRKCH = conditions: concentration: 1 μM, replicates: in singlicate, n = 1
# 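Also: KINOMEscan kinase panel screen.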
smiles,measurement,setting,value
CN1c2ccc(NCc3ccc(F)cc3)cc2-c2c(cnn2C)S1(=O)=O,%Inh,PIKFYVE,32%
same,%Inh,PIM1,0%
same,%Inh,PIM2,2%
same,%Inh,PIM3,0%
same,%Inh,PIP5K1A,31%
same,%Inh,PIP5K1C,31%
same,%Inh,PIP5K2B,0%
same,%Inh,PIP5K2C,3%
same,%Inh,PKAC-alpha,9%
same,%Inh,PKAC-beta,0%
same,%Inh,PKMYT1,0%
same,%Inh,PKN1,0%
same,%Inh,PKN2,0%
same,%Inh,PLK1,2%
same,%Inh,PLK2,0%
same,%Inh,PLK3,0%
same,%Inh,PLK4,0%
same,%Inh,PRKCD,0%
same,%Inh,PRKCE,23%
same,%Inh,PRKCH,0%
COc1ccc(CNC(=O)NC2CCN(c3ccnc(Nc4ccc(OC)cc4)n3)C2)cc1 (stereo not drawn) [GSK1379727],%Inh,PIKFYVE,29%
same,%Inh,PIM1,0%
same,%Inh,PIM2,0%
same,%Inh,PIM3,0%
same,%Inh,PIP5K1A,0%
same,%Inh,PIP5K1C,57%
same,%Inh,PIP5K2B,4%
same,%Inh,PIP5K2C,33%
same,%Inh,PKAC-alpha,0%
same,%Inh,PKAC-beta,0%
same,%Inh,PKMYT1,2%
same,%Inh,PKN1,0%
same,%Inh,PKN2,0%
same,%Inh,PLK1,0%
same,%Inh,PLK2,0%
same,%Inh,PLK3,0%
same,%Inh,PLK4,0%
same,%Inh,PRKCD,0%
same,%Inh,PRKCE,15%
same,%Inh,PRKCH,17%
O=C1Cc2cc(Nc3nc(NCc4cccc(S(=O)(=O)C(F)(F)F)c4)ncc3C(F)(F)F)ccc2N1,%Inh,PIKFYVE,6%
same,%Inh,PIM1,100%
same,%Inh,PIM2,0%
same,%Inh,PIM3,6%
same,%Inh,PIP5K1A,13%
same,%Inh,PIP5K1C,3%
same,%Inh,PIP5K2B,20%
same,%Inh,PIP5K2C,0%
same,%Inh,PKAC-alpha,0%
same,%Inh,PKAC-beta,7%
same,%Inh,PKMYT1,17%
same,%Inh,PKN1,0%
same,%Inh,PKN2,0%
same,%Inh,PLK1,0%
same,%Inh,PLK2,5%
same,%Inh,PLK3,1%
same,%Inh,PLK4,4%
same,%Inh,PRKCD,17%
same,%Inh,PRKCE,23%
same,%Inh,PRKCH,0%
CN(C1=C(c2ccccc2)C(=O)NC1=O)c1ccccc1 [SB-334860],%Inh,PIKFYVE,10%
same,%Inh,PIM1,19%
same,%Inh,PIM2,0%
same,%Inh,PIM3,0%
same,%Inh,PIP5K1A,8%
same,%Inh,PIP5K1C,37%
same,%Inh,PIP5K2B,7%
same,%Inh,PIP5K2C,10%
same,%Inh,PKAC-alpha,4%
same,%Inh,PKAC-beta,0%
same,%Inh,PKMYT1,8%
same,%Inh,PKN1,20%
same,%Inh,PKN2,0%
same,%Inh,PLK1,3%
same,%Inh,PLK2,2%
same,%Inh,PLK3,0%
same,%Inh,PLK4,21%
same,%Inh,PRKCD,0%
same,%Inh,PRKCE,22%
same,%Inh,PRKCH,6%
Cc1c2ccc(N(C)c3ccnc(Nc4cccc(S(N)(=O)=O)c4)n3)cc2nn1Cc1ccccc1.Cl.Cl [GW787226],%Inh,PIKFYVE,0%
same,%Inh,PIM1,0%
same,%Inh,PIM2,0%
same,%Inh,PIM3,0%
same,%Inh,PIP5K1A,0%
same,%Inh,PIP5K1C,0%
same,%Inh,PIP5K2B,0%
same,%Inh,PIP5K2C,0%
same,%Inh,PKAC-alpha,17%
same,%Inh,PKAC-beta,4%
same,%Inh,PKMYT1,0%
same,%Inh,PKN1,0%
same,%Inh,PKN2,0%
same,%Inh,PLK1,0%
same,%Inh,PLK2,0%
same,%Inh,PLK3,15%
same,%Inh,PLK4,50%
same,%Inh,PRKCD,0%
same,%Inh,PRKCE,0%
same,%Inh,PRKCH,0%
CC(C)(CN)c1nc(-c2ccc(Cl)c(O)c2)c(-c2ccncc2)[nH]1.O=C(O)C(F)(F)F [SB-477794],%Inh,PIKFYVE; 1 µM,31% and 49%
same,%Inh,PIM1,0%
same,%Inh,PIM2,0%
same,%Inh,PIM3,0%
same,%Inh,PIP5K1A; 1 µM,40% and 61%
same,%Inh,PIP5K1C; 1 µM,3% and 61%
same,%Inh,PIP5K2B; 1 µM,0% and 19%
same,%Inh,PIP5K2C; 1 µM,64% and 49%
same,%Inh,PKAC-alpha; 1 µM,86% and 87%
same,%Inh,PKAC-beta; 1 µM,56% and 89%
same,%Inh,PKMYT1; 1 µM,28% and 26%
same,%Inh,PKN1; 1 µM,23% and 0%
same,%Inh,PKN2; 1 µM,0% and 21%
same,%Inh,PLK1; 1 µM,4% and 1%
same,%Inh,PLK2; 1 µM,0% and 15%
same,%Inh,PLK3,0%
same,%Inh,PLK4; 1 µM,5% and 0%
same,%Inh,PRKCD; 1 µM,78% and 87%
same,%Inh,PRKCE; 1 µM,96% and 96.3%
same,%Inh,PRKCH; 1 µM,92.9% and 94.1%
O=C1NC(=O)C(N2CCc3ccccc32)=C1c1cccc(Cl)c1 [SB-408010],%Inh,PIKFYVE,4%
same,%Inh,PIM1,16%
same,%Inh,PIM2,9%
same,%Inh,PIM3,6%
same,%Inh,PIP5K1A,0%
same,%Inh,PIP5K1C,39%
same,%Inh,PIP5K2B,0%
same,%Inh,PIP5K2C,0%
same,%Inh,PKAC-alpha,11%
same,%Inh,PKAC-beta,14%
same,%Inh,PKMYT1,20%
same,%Inh,PKN1,0%
same,%Inh,PKN2,3%
same,%Inh,PLK1,27%
same,%Inh,PLK2,0%
same,%Inh,PLK3,4%
same,%Inh,PLK4,25%
same,%Inh,PRKCD,0%
same,%Inh,PRKCE,19%
same,%Inh,PRKCH,13%
CC(=O)Nc1ccc(COc2ccc(Nc3ccnc4cc(-c5ccccn5)ccc34)cc2)cc1.Cl [GW440148],%Inh,PIKFYVE,2%
same,%Inh,PIM1,17%
same,%Inh,PIM2,0%
same,%Inh,PIM3,0%
same,%Inh,PIP5K1A,0%
same,%Inh,PIP5K1C,44%
same,%Inh,PIP5K2B,0%
same,%Inh,PIP5K2C,23%
same,%Inh,PKAC-alpha,0%
same,%Inh,PKAC-beta,0%
same,%Inh,PKMYT1,0%
same,%Inh,PKN1,32%
same,%Inh,PKN2,0%
same,%Inh,PLK1,0%
same,%Inh,PLK2,0%
same,%Inh,PLK3,0%
same,%Inh,PLK4,0%
same,%Inh,PRKCD,0%
same,%Inh,PRKCE,0%
same,%Inh,PRKCH,0%
O=C(NOCC1CC1)c1ccc(F)c(F)c1Nc1ccc(I)cc1Cl,%Inh,PIKFYVE,40%
same,%Inh,PIM1,0%
same,%Inh,PIM2,0%
same,%Inh,PIM3,0%
same,%Inh,PIP5K1A,0%
same,%Inh,PIP5K1C,3%
same,%Inh,PIP5K2B,0%
same,%Inh,PIP5K2C,0%
same,%Inh,PKAC-alpha,0%
same,%Inh,PKAC-beta,0%
same,%Inh,PKMYT1,0%
same,%Inh,PKN1,0%
same,%Inh,PKN2,0%
same,%Inh,PLK1,0%
same,%Inh,PLK2,8%
same,%Inh,PLK3,0%
same,%Inh,PLK4,0%
same,%Inh,PRKCD,3%
same,%Inh,PRKCE,28%
same,%Inh,PRKCH,0%
